Laboratory results reported in the supplement of paper PMC11417369.
Whole data set: some 25,000 sequences, median “ln(normalized median fluorescence intensity)” near 6.7, cut for the highest 2% near 10. Shown is part of a subset that was picked to be rich in the highest values.

system: PfHDP1 homeodomain (GST-tagged); experiment: gcPBM binding intensity (ln(normalized median fluorescence intensity)); higher = stronger DNA binding
Method in brief: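 Each value is the highest Masliner-normalised natural-log median intensity across replicate spots of either orientation of a probe. The probes were primer-extended double-stranded 36-bp intergenic genomic sequences on an Agilent 4 × 180k array, alongside negative controls, exposed for 1 h to GST-tagged P. falciparum DNA-binding domains expressed in E. coli. Bound protein was picked up with Alexa488 anti-GST antibody and scanned at 488 nm.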

| Sequence | gcPBM binding intensity (ln) |
| --- | --- |
| ATTCTATATATGTGCACACAAAAGATATATATATAT [CACACA_site2124] | 11.4 |
| ACTAGACAAAATATAATGCACACTATTATTTTTATT [CACACA_site2726] | 10.6 |
| TAATATATTATAAACACATGCACATTAATAATAACT [TGCATGCA_site708] | 8.38 |
| TTTTTTATTTTGTGCACACACATAAAAATATATATA [CACACA_site761] | 11.4 |
| ATTCTATTCTCCTTCACACACAAAAATATTTCATCA [CACACA_site2360] | 6.98 |
| CGTATGCACAAATTATGTACTTATATATATATATAT [XGTACX_site2348] | 10.9 |
| ATACATATATAATTATGTACGTATATTTTATATAAC [XGTACX_site4292] | 6.14 |
| TTTAGTTTTTATATAGCACACATATTGTGATTATGT [CACACA_site8316] | 6.82 |
| TATTTTTATATTTTTGCACACATTCTTTACTCTTCA [CACACA_site2211] | 10.6 |
| CAAGCTATGTATTCTACACACACATACACCCATATA [CACACA_site9133] | 7.22 |
| TATTTCTTTTGGTTGGTGCATAAAATAATACAATAT [GTGCAC_site9916] | 10.5 |
| AAATATTACATACACGCACACATTAATATATTTAAA [CACACA_site2603] | 7.25 |
| TTTATATTTTAAAAAATAATATTATGTATTTTTAAA [TGCATGCA_negctrl_site507] | 6.01 |
| TGCTGTATATTTTTCTGTACACATTTATATATTCCA [XGTACX_site6244] | 6.65 |
| TTATATTTTTTAATTACACACAATTTTTATAAATAT [CACACA_site4148] | 6.66 |
| AAAATATAGGTATGCACACACATATACTTCTGTGCA [CACACA_site1409] | 10 |
| TCAACAAATAAACTTTGTACATATATACAAAATATA [XGTACX_site4447] | 6.27 |
| ATTATGCACAGACACACACACACACTACTAAAAAAT [CACACA_site7252] | 11.1 |
| TTTAACATTTCAGATGTGCACATTTTCCGAACCAGT | 10.9 |
| TATCCTTATATTTGCACACACACACCCTAAAATGAA [CACACA_site1029] | 10.6 |
| TCATATTATAAATAAATAAATAAATATATATATATA [CACACA_negctrl_site577] | 8.76 |
| ATCTTTCATCTACCAAGTACAAATTACTTTTTTTTT [XGTACX_site7001] | 6.79 |
| CAAAAGGATATGCACACACACACACGGATATTTATA [CACACA_site7099] | 10.1 |
| AATGAATCCTTATATACACACATTATTATATTATAT [CACACA_site3108] | 7.23 |
| TTATCTCTACAAAGTGCACACACGTAAAAACATATA [CACACA_site3957] | 8.98 |
| ATTTTACATATTTGCACACATATATTTATATACATA [CACACA_site854] | 10.6 |
